Source: the supplement of paper PMC10849652
The full data set covers some 7,900 targets. This sample favours those with a hit. About 0.6% of all pairs of compound and target were hits.

What was measured:
Experiment in all cases: log2 fold change, soluble protein after heating vs DMSO (PISA); higher = thermal stabilisation; K562 cells, 10 uM, 30 min; active = over 0.2 and 3.5 SD of the protein, either way, in both replicates (recomputed)
[1] = compound: COC1=CC=C(C=C1)CN2C=CC3=C2C=C(C=C3)C(=O)NO
Outline: (§1)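 Values are thermal stability changes relative to control samples and are taken from duplicates. They are stated as log2 fold changes. Before quantification by TMTpro 16plex LC-MS/MS with equalised channel sums, K562 cells at 2×10^6 cells/mL were treated with 10 μM compound for 30 min, heated in aliquots for 3 min across 48°C-58°C, pooled, extracted in PBS with 0.5% NP-40 at 4°C, and centrifuged at 21,000xg for 90 min to give the soluble supernatant.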

filanesib = compound: CON(C)C(=O)N1N=C(c2cc(F)ccc2F)S[C@@]1(CCCN)c1ccccc1 [filanesib]
Outline: as §1

zotarolimus = compound: CO[C@H]1C[C@@H]2CC[C@@H](C)[C@@](O)(O2)C(=O)C(=O)N2CCCC[C@H]2C(=O)O[C@H]([C@H](C)C[C@@H]2CC[C@H](n3cnnn3)[C@H](OC)C2)CC(=O)[C@H](C)/C=C(\C)[C@@H](O)[C@@H](OC)C(=O)[C@H](C)C[C@H](C)/C=C/C=C/C=C/1C [zotarolimus]
Outline: as §1

idasanutlin = compound: COc1cc(C(=O)O)ccc1NC(=O)[C@@H]1N[C@@H](CC(C)(C)C)[C@](C#N)(c2ccc(Cl)cc2F)[C@H]1c1cccc(Cl)c1F [idasanutlin]
Outline: as §1

alisertib = compound: COc1cc(Nc2ncc3c(n2)-c2ccc(Cl)cc2C(c2c(F)cccc2OC)=NC3)ccc1C(=O)O [alisertib]
Outline: as §1

[2] = compound: COc1cc2nc(-c3cc(F)ccc3O)nc(N[C@@H]3CNC[C@H]3C(C)(C)O)c2cc1OC
Outline: as §1

gefitinib = compound: COc1cc2ncnc(Nc3ccc(F)c(Cl)c3)c2cc1OCCCN1CCOCC1 [gefitinib]
Outline: as §1

[3] = compound: COc1cccc2cc(-c3nc([C@H]4CC[C@H](C(=O)O)CC4)n4ncnc(N)c34)[nH]c12
Outline: as §1

lapatinib = compound: CS(=O)(=O)CCNCc1ccc(-c2ccc3ncnc(Nc4ccc(OCc5cccc(F)c5)c(Cl)c4)c3c2)o1 [lapatinib]
Outline: as §1

pictilisib = compound: CS(=O)(=O)N1CCN(Cc2cc3nc(-c4cccc5[nH]ncc45)nc(N4CCOCC4)c3s2)CC1 [pictilisib]
Outline: as §1

Measured: log2 fold change

PUF60 (UniProt Q9UHX1)
UniProt Q9UHX1, sequence (Q9UHX1 whole entry, looked up): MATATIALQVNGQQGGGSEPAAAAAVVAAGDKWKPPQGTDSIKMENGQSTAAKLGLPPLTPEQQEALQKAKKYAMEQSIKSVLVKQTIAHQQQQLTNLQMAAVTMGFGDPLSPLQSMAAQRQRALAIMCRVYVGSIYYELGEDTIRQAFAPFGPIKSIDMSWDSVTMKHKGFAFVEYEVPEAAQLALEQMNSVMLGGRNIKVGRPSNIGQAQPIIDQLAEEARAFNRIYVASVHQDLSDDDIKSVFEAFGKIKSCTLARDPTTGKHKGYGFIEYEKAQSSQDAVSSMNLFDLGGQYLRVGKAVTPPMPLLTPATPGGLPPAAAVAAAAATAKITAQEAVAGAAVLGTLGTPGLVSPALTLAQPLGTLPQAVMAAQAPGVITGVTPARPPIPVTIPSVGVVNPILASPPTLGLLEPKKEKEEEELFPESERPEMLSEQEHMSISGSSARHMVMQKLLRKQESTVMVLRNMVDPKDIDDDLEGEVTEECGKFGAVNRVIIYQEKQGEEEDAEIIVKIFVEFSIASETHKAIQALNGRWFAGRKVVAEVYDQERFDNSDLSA
inactive: [1] 0.007 | filanesib 0.087 | zotarolimus 0.026 | idasanutlin 0.022 | alisertib -0.05 | [2] -0.028 | gefitinib 0.014 | [3] 0.008 | lapatinib 0.063 | pictilisib 0

PARP16 isoform 3 (UniProt Q8N5Y8)
UniProt Q8N5Y8, sequence (Q8N5Y8 whole entry, looked up): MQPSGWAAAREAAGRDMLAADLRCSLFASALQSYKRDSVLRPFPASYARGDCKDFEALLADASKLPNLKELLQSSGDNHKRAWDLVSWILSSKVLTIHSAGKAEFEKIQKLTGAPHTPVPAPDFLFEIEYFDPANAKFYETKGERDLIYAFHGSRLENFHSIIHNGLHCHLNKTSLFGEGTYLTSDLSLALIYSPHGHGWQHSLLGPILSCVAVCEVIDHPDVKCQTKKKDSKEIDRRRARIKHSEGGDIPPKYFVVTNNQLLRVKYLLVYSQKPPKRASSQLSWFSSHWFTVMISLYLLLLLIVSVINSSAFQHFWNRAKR
inactive: [1] -0.029 | filanesib -0.13 | zotarolimus 0.039 | idasanutlin -0.056 | alisertib -0.075 | [2] -0.097 | gefitinib 0.011 | [3] -0.03 | lapatinib 0.071 | pictilisib -0.008

PXK (UniProt Q7Z7A4)
UniProt Q7Z7A4, sequence (Q7Z7A4 whole entry, looked up): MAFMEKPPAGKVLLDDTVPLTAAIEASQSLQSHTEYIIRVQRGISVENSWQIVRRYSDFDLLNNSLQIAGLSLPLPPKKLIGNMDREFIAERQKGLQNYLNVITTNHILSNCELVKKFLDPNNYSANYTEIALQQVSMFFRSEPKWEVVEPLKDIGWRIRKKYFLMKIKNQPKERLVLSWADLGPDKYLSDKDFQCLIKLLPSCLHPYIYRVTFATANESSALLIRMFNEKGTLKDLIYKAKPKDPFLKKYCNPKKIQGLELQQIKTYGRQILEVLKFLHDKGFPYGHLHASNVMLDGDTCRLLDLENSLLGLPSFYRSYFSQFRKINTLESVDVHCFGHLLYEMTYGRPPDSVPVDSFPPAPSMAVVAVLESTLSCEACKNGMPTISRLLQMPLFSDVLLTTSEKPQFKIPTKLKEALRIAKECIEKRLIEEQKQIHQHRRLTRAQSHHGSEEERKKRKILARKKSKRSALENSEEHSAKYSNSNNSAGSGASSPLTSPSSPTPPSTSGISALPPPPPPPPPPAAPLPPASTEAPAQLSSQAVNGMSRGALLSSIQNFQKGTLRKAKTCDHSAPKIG
inactive: [1] 0.105 | filanesib -0.005 | zotarolimus 0.021 | idasanutlin -0.035 | alisertib -0.057 | [2] 0.069 | gefitinib -0.001 | [3] 0.015 | lapatinib 0.03 | pictilisib 0.127

PMPCB (UniProt O75439)
inactive: [1] -0.046 | filanesib 0.036 | zotarolimus 0.047 | idasanutlin -0.122 | alisertib -0.078 | [2] 0.046 | gefitinib 0.006 | [3] 0.008 | lapatinib -0.054 | pictilisib -0.012

PNPLA4 (UniProt P41247)
inactive: [1] 0.041 | filanesib -0.184 | zotarolimus -0.142 | idasanutlin 0.003 | alisertib 0.026 | [2] -0.133 | gefitinib 0.015 | [3] 0.113 | lapatinib -0.049

PCBP1 (UniProt Q15365)
inactive: [1] 0.076 | filanesib -0.036 | zotarolimus 0.102 | idasanutlin -0.044 | alisertib -0.015 | [2] -0.014 | gefitinib -0.003 | [3] -0.003 | lapatinib -0.022 | pictilisib -0.036

PFDN1 (UniProt O60925)
inactive: [1] -0.048 | filanesib -0.007 | zotarolimus 0.091 | idasanutlin -0.024 | alisertib -0.042 | [2] -0.125 | gefitinib -0.002 | [3] 0.026 | lapatinib -0.047 | pictilisib 0.014

PRCP (UniProt P42785)
UniProt P42785, sequence (P42785 whole entry, looked up): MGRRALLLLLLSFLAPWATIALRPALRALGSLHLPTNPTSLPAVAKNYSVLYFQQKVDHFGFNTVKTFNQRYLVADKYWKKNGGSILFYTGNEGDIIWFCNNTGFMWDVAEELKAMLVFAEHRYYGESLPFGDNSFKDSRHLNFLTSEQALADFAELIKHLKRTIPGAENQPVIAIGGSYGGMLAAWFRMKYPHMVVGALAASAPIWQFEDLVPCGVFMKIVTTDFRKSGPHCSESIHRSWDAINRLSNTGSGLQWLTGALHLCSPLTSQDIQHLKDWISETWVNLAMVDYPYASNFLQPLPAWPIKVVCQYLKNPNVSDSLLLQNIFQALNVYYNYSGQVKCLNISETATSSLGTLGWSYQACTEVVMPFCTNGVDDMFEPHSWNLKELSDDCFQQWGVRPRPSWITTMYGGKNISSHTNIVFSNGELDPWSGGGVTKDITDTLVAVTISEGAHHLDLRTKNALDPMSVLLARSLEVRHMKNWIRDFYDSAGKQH
inactive: [1] 0.009 | filanesib -0.038 | zotarolimus -0.007 | idasanutlin -0.055 | alisertib -0.013 | [2] -0.074 | gefitinib 0.029 | [3] 0.065 | lapatinib -0.014 | pictilisib 0.019

PRKCA (UniProt P17252)
inactive: [1] -0.005 | filanesib -0.066 | zotarolimus 0.008 | idasanutlin 0.01 | alisertib -0.019 | [2] 0.057 | gefitinib -0.002 | [3] 0.017 | lapatinib -0.027 | pictilisib 0.055

PCBP2 (UniProt F8VRH0)
inactive: [1] 0.139 | filanesib 0.107 | zotarolimus 0.013 | idasanutlin 0.218 | alisertib 0.305 | [2] -0.34 | gefitinib 0.055 | [3] -0.21 | lapatinib 0.06 | pictilisib -0.231

PEX7 (UniProt O00628)
inactive: [1] 0.013 | filanesib -0.063 | zotarolimus 0.058 | idasanutlin -0.002 | alisertib -0.01 | [2] -0.09 | gefitinib -0.003 | [3] 0.072 | lapatinib -0.032 | pictilisib 0.055

PTGES3 (UniProt Q15185)
UniProt Q15185, sequence (Q15185 whole entry, looked up): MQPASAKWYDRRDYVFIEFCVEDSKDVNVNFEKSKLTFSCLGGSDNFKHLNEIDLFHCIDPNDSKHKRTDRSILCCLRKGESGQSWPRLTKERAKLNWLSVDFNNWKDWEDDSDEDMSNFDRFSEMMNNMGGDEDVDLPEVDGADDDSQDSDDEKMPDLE
inactive: [1] 0.23 | filanesib -0.091 | zotarolimus 0.055 | idasanutlin 0.004 | alisertib 0.016 | [2] -0.044 | gefitinib 0.044 | [3] -0.038 | lapatinib 0.007 | pictilisib 0.027

PPIL4 (UniProt Q8WUA2)
inactive: [1] -0.001 | filanesib 0.116 | zotarolimus 0.032 | idasanutlin 0.101 | alisertib -0.003 | [2] 0.015 | gefitinib 0.002 | [3] -0.005 | lapatinib 0.02 | pictilisib 0.018

PSMD3 (UniProt O43242)
inactive: [1] -0.058 | filanesib 0.061 | zotarolimus 0.021 | idasanutlin 0.003 | alisertib -0.075 | [2] -0.089 | gefitinib -0.035 | [3] -0.011 | lapatinib 0.061 | pictilisib -0.023

PDS5A (UniProt Q29RF7)
inactive: [1] 0.076 | filanesib -0.316 | zotarolimus -0.137 | idasanutlin -0.012 | alisertib 0.067 | [2] 0.043 | gefitinib -0.125 | [3] -0.19 | lapatinib -0.072 | pictilisib -0.014

PIGT (UniProt Q969N2)
inactive: [1] -0.004 | filanesib 0 | zotarolimus 0.012 | idasanutlin -0.02 | alisertib -0.081 | [2] 0.046 | gefitinib -0.006 | [3] -0.013 | lapatinib 0.027 | pictilisib -0.007

PTPA (UniProt Q15257)
inactive: [1] -0.015 | filanesib -0.022 | zotarolimus 0.02 | idasanutlin -0.064 | alisertib -0.041 | [2] 0.034 | gefitinib 0.018 | [3] 0.036 | lapatinib 0.012 | pictilisib 0.02

PTTG1IP (UniProt P53801)
UniProt P53801, sequence (P53801 whole entry, looked up): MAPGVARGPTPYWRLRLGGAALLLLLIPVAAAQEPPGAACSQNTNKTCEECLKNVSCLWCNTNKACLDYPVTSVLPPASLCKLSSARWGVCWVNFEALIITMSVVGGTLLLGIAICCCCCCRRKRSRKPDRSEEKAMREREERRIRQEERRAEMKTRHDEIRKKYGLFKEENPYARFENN
inactive: [1] -0.013 | filanesib -0.186 | zotarolimus -0.124 | idasanutlin -0.004 | alisertib -0.046 | [2] 0.038 | gefitinib 0.158 | [3] 0.007 | lapatinib -0.096 | pictilisib 0.086

POLD3 (UniProt Q15054)
inactive: [1] 0.002 | filanesib -0.176 | zotarolimus 0.123 | idasanutlin -0.029 | alisertib 0.002 | [2] -0.05 | gefitinib 0.066 | [3] 0.1 | lapatinib 0.098 | pictilisib 0.004

POLR2B (UniProt P30876)
inactive: [1] 0.034 | filanesib 0.031 | zotarolimus -0.012 | idasanutlin -0.039 | alisertib -0.057 | [2] 0.214 | gefitinib 0.064 | [3] 0.007 | lapatinib -0.018 | pictilisib 0.076

PAK4 (UniProt O96013)
inactive: [1] -0.106 | filanesib 0.068 | zotarolimus 0.03 | idasanutlin -0.021 | alisertib 0.153 | [2] 0.195 | gefitinib 0 | [3] 0.075 | lapatinib -0.047 | pictilisib 0.072

PTK2B (UniProt Q14289)
inactive: [1] 0.083 | filanesib -0.077 | zotarolimus 0.019 | idasanutlin 0.026 | alisertib 0.064 | [2] 0.345 | gefitinib -0.011 | [3] -0.057 | lapatinib -0.022 | pictilisib 0.117

PTPN23 (UniProt Q9H3S7)
UniProt Q9H3S7, sequence (Q9H3S7 whole entry, looked up): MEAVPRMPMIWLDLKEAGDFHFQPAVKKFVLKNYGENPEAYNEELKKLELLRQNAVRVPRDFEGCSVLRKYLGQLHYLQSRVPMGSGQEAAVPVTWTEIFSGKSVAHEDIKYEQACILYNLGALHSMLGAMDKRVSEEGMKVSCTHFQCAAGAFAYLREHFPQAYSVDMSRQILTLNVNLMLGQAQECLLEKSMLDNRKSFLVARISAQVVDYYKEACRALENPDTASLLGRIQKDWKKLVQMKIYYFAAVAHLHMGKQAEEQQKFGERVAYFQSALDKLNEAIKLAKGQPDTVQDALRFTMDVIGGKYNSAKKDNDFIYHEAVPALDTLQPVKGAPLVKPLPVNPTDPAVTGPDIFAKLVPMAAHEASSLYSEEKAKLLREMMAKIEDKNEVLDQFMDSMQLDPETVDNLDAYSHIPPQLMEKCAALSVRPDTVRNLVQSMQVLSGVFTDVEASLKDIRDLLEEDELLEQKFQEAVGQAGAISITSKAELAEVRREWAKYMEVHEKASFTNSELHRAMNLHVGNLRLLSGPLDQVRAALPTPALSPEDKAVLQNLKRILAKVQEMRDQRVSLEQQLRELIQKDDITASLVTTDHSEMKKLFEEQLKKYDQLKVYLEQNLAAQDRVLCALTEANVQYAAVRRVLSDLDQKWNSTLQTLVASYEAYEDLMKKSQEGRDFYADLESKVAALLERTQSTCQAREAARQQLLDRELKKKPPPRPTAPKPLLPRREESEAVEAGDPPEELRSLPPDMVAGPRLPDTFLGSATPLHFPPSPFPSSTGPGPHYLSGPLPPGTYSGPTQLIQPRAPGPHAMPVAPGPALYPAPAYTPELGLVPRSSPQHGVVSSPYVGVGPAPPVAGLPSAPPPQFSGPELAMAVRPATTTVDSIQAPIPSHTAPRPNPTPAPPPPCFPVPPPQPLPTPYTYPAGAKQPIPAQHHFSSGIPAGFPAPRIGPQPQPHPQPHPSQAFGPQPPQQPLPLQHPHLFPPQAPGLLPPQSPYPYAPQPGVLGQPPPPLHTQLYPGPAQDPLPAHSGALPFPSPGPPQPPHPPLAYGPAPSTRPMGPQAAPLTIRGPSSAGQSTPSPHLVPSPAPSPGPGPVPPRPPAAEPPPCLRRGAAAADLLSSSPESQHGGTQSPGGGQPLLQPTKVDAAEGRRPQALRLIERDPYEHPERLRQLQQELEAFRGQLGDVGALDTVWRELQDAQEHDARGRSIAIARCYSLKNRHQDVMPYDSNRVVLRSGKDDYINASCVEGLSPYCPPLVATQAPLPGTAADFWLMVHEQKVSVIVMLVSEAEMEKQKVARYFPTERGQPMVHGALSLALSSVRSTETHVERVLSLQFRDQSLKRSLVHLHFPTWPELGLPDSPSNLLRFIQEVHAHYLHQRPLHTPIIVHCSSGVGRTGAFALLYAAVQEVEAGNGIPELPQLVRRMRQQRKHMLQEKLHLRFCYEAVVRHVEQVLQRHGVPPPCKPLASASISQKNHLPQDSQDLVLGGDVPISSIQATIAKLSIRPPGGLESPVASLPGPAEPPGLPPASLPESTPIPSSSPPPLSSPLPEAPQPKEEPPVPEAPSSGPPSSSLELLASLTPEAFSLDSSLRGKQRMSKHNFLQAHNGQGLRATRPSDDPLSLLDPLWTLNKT
inactive: [1] 0.12 | filanesib 0.038 | zotarolimus 0.059 | idasanutlin -0.038 | alisertib 0.002 | [2] 0.044 | gefitinib 0.041 | [3] -0.008 | lapatinib -0.012 | pictilisib 0.037

POLD1 (UniProt P28340)
UniProt P28340, sequence (P28340 whole entry, looked up): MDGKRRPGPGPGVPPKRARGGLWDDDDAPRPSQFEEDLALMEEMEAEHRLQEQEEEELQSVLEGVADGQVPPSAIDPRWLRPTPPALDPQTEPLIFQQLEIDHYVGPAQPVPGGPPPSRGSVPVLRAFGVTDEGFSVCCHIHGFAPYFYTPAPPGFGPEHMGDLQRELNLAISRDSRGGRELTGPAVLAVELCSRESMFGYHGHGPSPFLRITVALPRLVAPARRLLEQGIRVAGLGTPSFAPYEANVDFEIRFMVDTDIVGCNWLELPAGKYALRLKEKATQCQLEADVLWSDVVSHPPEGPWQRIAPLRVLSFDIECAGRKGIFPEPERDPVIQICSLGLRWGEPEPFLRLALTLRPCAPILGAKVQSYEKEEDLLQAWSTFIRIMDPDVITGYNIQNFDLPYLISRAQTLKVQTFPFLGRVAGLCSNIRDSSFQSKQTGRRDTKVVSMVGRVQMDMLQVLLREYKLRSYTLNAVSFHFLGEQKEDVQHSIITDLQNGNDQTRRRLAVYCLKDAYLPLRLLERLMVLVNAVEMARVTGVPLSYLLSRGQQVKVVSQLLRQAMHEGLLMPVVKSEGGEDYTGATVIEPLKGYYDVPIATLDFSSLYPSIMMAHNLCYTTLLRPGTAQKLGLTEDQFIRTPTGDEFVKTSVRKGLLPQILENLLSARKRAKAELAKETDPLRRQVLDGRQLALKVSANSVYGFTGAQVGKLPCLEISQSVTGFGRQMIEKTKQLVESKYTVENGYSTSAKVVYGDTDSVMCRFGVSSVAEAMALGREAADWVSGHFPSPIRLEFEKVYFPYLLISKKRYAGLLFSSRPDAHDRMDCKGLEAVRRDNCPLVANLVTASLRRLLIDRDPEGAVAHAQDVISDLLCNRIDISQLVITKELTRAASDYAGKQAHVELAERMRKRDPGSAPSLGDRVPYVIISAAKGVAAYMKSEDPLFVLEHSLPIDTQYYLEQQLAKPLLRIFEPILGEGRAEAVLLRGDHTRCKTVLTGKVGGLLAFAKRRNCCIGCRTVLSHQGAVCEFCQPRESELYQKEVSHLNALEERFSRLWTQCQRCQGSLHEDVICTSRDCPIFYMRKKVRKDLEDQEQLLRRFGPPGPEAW
inactive: [1] 0.025 | filanesib -0.038 | zotarolimus 0.007 | idasanutlin 0.024 | alisertib -0.042 | [2] -0.006 | gefitinib 0.007 | [3] 0.047 | lapatinib 0.01 | pictilisib 0

PARG (UniProt Q86W56)
inactive: [1] 0.065 | filanesib -0.057 | zotarolimus 0.048 | idasanutlin -0.093 | alisertib -0.114 | [2] 0.013 | gefitinib 0.023 | [3] 0.094 | lapatinib 0.013 | pictilisib -0.023

PSMC2 (UniProt P35998)
inactive: [1] -0.076 | filanesib 0.049 | zotarolimus -0.03 | idasanutlin 0.033 | alisertib -0.05 | [2] -0.034 | gefitinib -0.051 | [3] -0.05 | lapatinib 0.059 | pictilisib -0.067

POLR1A (UniProt O95602)
inactive: [1] 0.248 | filanesib 0.075 | zotarolimus -0.05 | idasanutlin 0.063 | alisertib -0.076 | [2] -0.007 | gefitinib 0.037 | [3] -0.008 | lapatinib 0.069 | pictilisib 0.078

PLK1 (UniProt P53350)
inactive: [1] 0.013 | filanesib 0.068 | zotarolimus -0.021 | idasanutlin 0.014 | alisertib 0.02 | [2] 0.092 | gefitinib -0.024 | [3] -0.133 | lapatinib 0.041 | pictilisib -0.072

PPM1G (UniProt O15355)
inactive: [1] -0.011 | filanesib 0.014 | zotarolimus 0.028 | idasanutlin 0.066 | alisertib 0.019 | [2] 0.081 | gefitinib 0.044 | [3] -0.089 | lapatinib -0.052 | pictilisib 0.093

PPP1R12A (UniProt O14974)
inactive: [1] 0.003 | filanesib 0.064 | zotarolimus 0.048 | idasanutlin 0.041 | alisertib 0.028 | gefitinib 0.009 | [3] -0.006 | lapatinib 0.036 | pictilisib 0.005
active: [2] -0.658
